Test results published in PubChem BioAssay (NCI).
This is part of a sample that, as a whole, favours compounds with a hit. Of some 83,000 tested, about 20% had one in any assay.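 96-well plates, one dose, 48 hours. Percent growth reported; active if below 10.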 A number with no mark means an inactive call. Active and inactive are the calls of the source.

Key:
Test in all cases: NCI-60 one-dose screen, 48 h (100 = growth as untreated, 0 = no growth, -100 = all killed)
Details in all cases: 10 µM unless noted
DU-145 prostate = system: DU-145 prostate
K-562 leukemia = system: K-562 leukemia
MALME-3M melanoma = system: MALME-3M melanoma
MDA-MB-231 breast = system: MDA-MB-231 breast
RXF 393 renal = system: RXF 393 renal
SF-268 CNS = system: SF-268 CNS
SF-295 CNS = system: SF-295 CNS
SF-539 CNS = system: SF-539 CNS
UACC-257 melanoma = system: UACC-257 melanoma
M14 melanoma = system: M14 melanoma
HCT-15 colon = system: HCT-15 colon
HT29 colon = system: HT29 colon
SNB-19 CNS = system: SNB-19 CNS
U251 CNS = system: U251 CNS
PC-3 prostate = system: PC-3 prostate
SK-MEL-5 melanoma = system: SK-MEL-5 melanoma
UACC-62 melanoma = system: UACC-62 melanoma
LOX IMVI melanoma = system: LOX IMVI melanoma
SK-MEL-28 melanoma = system: SK-MEL-28 melanoma

| SMILES | growth (DU-145 prostate) | growth (K-562 leukemia) | growth (MALME-3M melanoma) [%] | growth (MDA-MB-231 breast) | growth (RXF 393 renal) [%] | growth (SF-268 CNS) | growth (SF-295 CNS) [%] | growth (SF-539 CNS) | growth (UACC-257 melanoma) [%] | growth (M14 melanoma) [%] | growth (HCT-15 colon) | growth (HT29 colon) | growth (SNB-19 CNS) | growth (U251 CNS) | growth (PC-3 prostate) | growth (SK-MEL-5 melanoma) [%] | growth (UACC-62 melanoma) | growth (LOX IMVI melanoma) | growth (SK-MEL-28 melanoma) [%] |
| --- | --- | --- | --- | --- | --- | --- | --- | --- | --- | --- | --- | --- | --- | --- | --- | --- | --- | --- | --- |
| COC(CCP(=O)(c1ccccc1)c1ccccc1)(C(=O)c1ccccc1)c1ccccc1 (stereo unspecified) | 111% | 9.03% (active) | 96.3 | 73.6% | 76.2 | 86.1% | 32.1 | 87.2% | 64.3 | 63 | 52.6% | 57.5% | 71.6% | 71.3% | -46.2% (active) | 34.3 | 53.8% | 64.6% | 89.1 |
| O=C(NCCN1CCOCC1)c1cncnc1Nc1ccc2c(ccn2Cc2ccccn2)c1 | 110% | 116% | 102 | 106% | 134 | 97.3% | 102 | 100% | 102 | 108 | 105% | 102% | 95.5% | 99.7% | 101% | 101 | 94.6% | 101% | 108 |
| COc1cc2c(c(OC)c1OC)CCC(c1cccc(C(=O)Nc3ccc([N+](=O)[O-])cc3)c1)O2 (stereo unspecified) | 57% | 21.8% | 68.3 | 37.1% | 69.8 | 59.3% | 39.8 | 76.2% | 50.9 | 30.7 | 54.5% | 64% | 56.7% | 57.7% | 27.1% |  | 31.4% | 52.9% | 61.9 |
| COc1cc2c(c(OC)c1OC)CCC(c1cccc(C(=O)Nc3ccccc3Br)c1)O2 (stereo unspecified) | 86.7% | 71.5% | 89.6 | 83.3% | 91.8 | 87.1% | 94.9 | 83.1% | 90.7 | 67.4 | 92% | 82.4% | 90.1% | 90.7% | 76.1% | 86.3 | 66.2% | 90.2% | 94.6 |
| COC(=O)CNC(=O)c1ccc(NC(=O)c2[nH]c(C)c(Cl)c2Cl)c(O[C@H]2CCNC2)c1 | 110% | 90.7% | 109 | 105% | 111 | 102% | 105 | 98% | 103 | 107 | 107% | 108% | 102% | 101% | 96.8% | 101 | 98.7% | 94.4% | 115 |
| Cc1ccc(S(=O)(=O)N(CCC(=O)O)c2ccccc2)cc1 | 111% | 93.4% | 142 | 114% | 152 | 102% | 111 | 99.1% | 102 | 107 | 102% | 110% | 109% | 102% | 101% | 112 | 104% | 97.3% | 119 |
| COC(=O)[C@H](C)NC(=O)[C@@H]1CCCN1C(=O)CNC(=O)[C@H](C)N | 105% | 101% | 86.7 | 106% | 108 | 97% | 100 | 106% | 103 | 103 | 97.4% | 104% | 98.6% | 103% | 102% | 101 | 88.8% | 96.3% | 118 |
| CCOC(=O)CCC(=O)P(=O)(O)O | 114% | 8.96% (active) | 103 | 119% | 122 | 114% | 101 | 101% | 93 | 92.4 | 108% | 95.9% | 92.6% | 102% | 62.8% | 104 | 96.6% | 104% | 93.6 |
| CCOC(=O)c1c2c(n3ccc(NC(=O)CCN4CCCC4)cc13)C(=O)c1ncccc1C2=O | -89.3% (active) | -40.3% (active) | 66.3 | -71.2% (active) | 47.5 | -67.8% (active) | 32.2 | -75.8% (active) | 105 | 63.7 | -78.1% (active) | -52.8% (active) | -55.4% (active) | -88.5% (active) | -11.7% (active) |  | -12.4% (active) | -73% (active) | 96.4 |
| CC(C)=CCC[C@](C)(O)C1CC[C@]2(C)[C@@H]1CC[C@@H]1[C@@]3(C)CC/C(=N\OCCC#N)C(C)(C)[C@@H]3CC[C@]12C (stereo partly specified) | 83.9% | 67.6% | 71.8 | 94.1% | 109 | 87.4% | 97.9 | 91.9% | 86.1 | 88.5 | 83.4% | 65.1% | 92.4% | 90.3% | 62.3% | 85.8 | 68.9% | 89.2% | 94.1 |
| Nc1nc(N)c2c(n1)NC(c1cccc(Nc3ccnc4cc(C(F)(F)F)ccc34)c1)CC(c1ccc(Cl)cc1)=N2 (stereo unspecified) | 69.5% | 10.5% | 50.8 | 54.4% | 37.6 | 55.2% | 48.4 | 80.8% | 87.3 | 29.7 | 20.3% | 10.6% | 62.8% | 36.7% | 32.4% | 47.2 | 76.3% | 37.5% | 80.7 |
| O=C(O)c1cc2ccccc2s1 | 124% | 107% | 130 | 104% | 110 | 107% | 97.8 | 101% | 105 | 110 | 106% | 110% | 111% | 95.9% | 96.4% | 104 | 107% | 99.6% | 117 |
